# Laboratory results as given in ChEMBL document CHEMBL3988442, “University of Dundee, Small-Polar-MMV Screening Library” (2021).
# Out of some 48,000 compounds screened, about 13,000 (27%) showed an effect of 50% or more. This is one part of the list.
# Tested on: Wolbachia pipientis
# Experiment: Anti-Wolbachia Cell-Based Screen
# Format: functional
# Design: scale not given: in the data most compounds retested in dose-response had high values
# Conditions: 5 µM
row,Structure (SMILES),Percent Effect
1,COc1ccc2c(c1)CC(C1CCOCC1)N(C(=O)c1cnccn1)C2 (stereo unspecified),143.6%
2,CNC(=O)c1ccccc1-c1ccc(S(C)(=O)=O)cc1,101.9%
3,CCC(Nc1ccc(Oc2cccc(C#N)c2)cc1)C(N)=O (stereo unspecified),18.43%
4,CC(C)c1nc(-c2cc(C(=O)N3CCN(C)CC3)c3ccccn23)cs1.O=C(O)C(F)(F)F,-39.55%
5,O=C(c1cnccn1)N1CCN2C[C@H](OCc3ccccn3)C[C@H]2C1,1.808%
6,COc1ccc2nc(C)c(C(=O)NCCN3CCS(=O)(=O)CC3)cc2c1,7.609%
7,CC(=O)N1C[C@@H]2CC[C@H](C1)N(C(=O)CCc1n[nH]c3c1CCCC3)C2,-10.18%
8,Cc1cnn(CC2CCCN2CC(=O)Nc2cc(C)no2)c1 (stereo unspecified),114.2%
9,O=C(c1ccccn1)N1C[C@@H]2CC[C@H](C1)N(C(=O)CCc1cccs1)C2,-9.254%
10,O=C1C(NS(=O)(=O)c2cc(F)cc(F)c2)CCN1Cc1ccccc1 (stereo unspecified),-1.299%
11,Cc1nccn1-c1ccc(=O)n(CCNC(=O)c2ccccn2)n1,116.7%
12,CNC(=O)CN(C)c1nc(-c2ccc(C(N)=O)cc2)nc2c1CCNC2,117.3%
13,O=C(O)C(F)(F)F.c1ccc(N2CCCC3(COCCN(c4nccs4)C3)C2)nc1 (stereo unspecified),-9.014%
14,O=C(Cn1ccc2sccc2c1=O)NCc1ccc2c(c1)OCO2,0.2723%
15,Cc1ocnc1CNC(=O)Nc1ccc(N2CCOC(C)C2)cc1 (stereo unspecified),105.8%
16,CN(C)C(=O)N1CCC(c2nc3ccc(N4CCCC4)cn3n2)CC1.O=C(O)C(F)(F)F,-5.461%
17,C=Cc1cccc(CN2C[C@@H](CN(C)CC)[C@@H](CO)C2)c1,-5.546%
18,CCc1cc(NC2CCN(S(C)(=O)=O)CC2)n2nc(C)c(C)c2n1,-8.298%
19,C1Cc2nc(CCNc3nc(C4CC4)nc4c3CCNCC4)sc2C1,0.8801%
20,COCCNc1ccccc1CNC(=O)NCc1ccc(C)s1,-4.597%
21,CCCn1nc2c(cc1=O)CN(Cc1nnc(C3CC3)o1)CC2,20.46%
22,O=C(c1ccc2[nH]c(=O)[nH]c2c1)N1CCC(Nc2cccnn2)CC1,102.4%
23,CN1CCC(c2nnc3n2CCN(S(=O)(=O)c2ccccc2Cl)C3)CC1,149.5%
24,O=C(O)C(F)(F)F.O=C(O)C(F)(F)F.O=C(O)c1cc2c(nc1-c1ccsc1)CCN(C1CCOC1)CC2 (stereo unspecified),-18.13%
25,Cc1noc(C)c1CCCNC(=O)C1CCN(C(C)C)CC1,1.059%
26,Cc1cncnc1C1CCN(CCO)CC1,125.7%

row,Structure (SMILES),Percent Effect
1,CN(C)C(=O)c1ccc2c(c1)N(C)C(CC(=O)NCCC(C)(C)C)CO2 (stereo unspecified),1.305%
2,Cc1ccc(OCCCC(=O)NC(C)c2ccc(S(N)(=O)=O)cc2)cc1 (stereo unspecified),31.07%
3,CCc1nc(CN(C)Cc2ncc(-c3cccs3)o2)cs1,-9.321%
4,CC(C)Oc1ccc(CNC(=O)CC(F)(F)F)cc1F,4.736%
5,CN(C)C(=O)c1ccc2c(c1)N(C)C(CC(=O)NC(C)(C)CO)CO2 (stereo unspecified),-1.046%
6,O=C(NCCNc1ncccn1)C1CCN(CC(F)(F)F)CC1,1.799%
7,COc1ccc(CN2C[C@@H]3CN(Cc4ccoc4)C[C@@H]3C2=O)cc1.O=C(O)C(F)(F)F,-0.9609%
8,COc1ccc(Cn2c(C3CCNCC3)cc3cccnc32)cc1.Cl,109.4%
9,CNC(=O)NC(=O)C(NCc1cccs1)c1ccccc1 (stereo unspecified),-60.87%
10,CCCc1cc(C(=O)NCCn2nc3ccccn3c2=O)[nH]n1,0.6756%
11,CCCn1nc2c(cc1=O)CN(CCCS(N)(=O)=O)CC2,-2.42%
12,NCC1CN(C(=O)c2cccc(-n3cccn3)c2)CCO1 (stereo unspecified),12.21%
13,COc1cccc(CN(C)Cc2ccc(C#N)cc2)c1OC,-1.171%
14,Cc1[nH]c2ccccc2c1-c1ccnc(NCCN2CCOCC2)n1,0.04004%
15,CN(C)CCNC(=O)c1nc2c(s1)CCCN2C(=O)C1CC1.O=C(O)C(F)(F)F,97.24%
16,CCOCC(=O)N1CCCn2c(CN3CCOCC3)nnc2C1,89.68%
17,CCc1noc(C(C)N2CCN(Cc3nc(C)c(C)o3)CC2)n1 (stereo unspecified),17.35%
18,CC(C)c1nc(N2CC(N3CCCCC3C)C2)c2cnn(C)c2n1 (stereo unspecified),11.15%
19,Cc1cc(N2CCC(n3cc(CCCO)nn3)CC2)ccn1,1.957%
20,CNCC(=O)N1CCCC1c1nc(C(C)C)no1 (stereo unspecified),10.93%
21,O=C(O)C(F)(F)F.O=C1COC2(COCCN(Cc3ccsc3)C2)CN1c1ccc(F)cc1 (stereo unspecified),3.467%
22,CCCC(C)NCc1cnc(-c2cccc(C)c2)nc1 (stereo unspecified),4.812%
23,CC(C)[C@@H]1CN(Cc2cnc3c(S(C)(=O)=O)cnn3c2)C[C@H]1N(C)C,-1.352%
24,CN(Cc1cc(C(C)(C)C)n[nH]1)C(=O)c1ccc2nccn2c1,54.27%
25,CCc1nc(-c2cncnc2C2CCNC2)no1 (stereo unspecified),125.4%
26,Cc1[nH]ncc1C(=O)N1CCOC(c2cccs2)C1 (stereo unspecified),6.058%

row,Structure (SMILES),Percent Effect
1,c1cnnc(N2CCCC2CNCc2ccsc2)c1 (stereo unspecified),-3.279%
2,COc1ccccc1N1CCC(CNCc2cccc(OC)c2OC)C1 (stereo unspecified),0.729%
3,O=C(NCc1cccs1)C1CN(C(=O)c2cccs2)CC12CCOCC2 (stereo unspecified),-10.89%
4,CCSc1ncc(-c2nccn2CCN(C)C)cn1,-18.01%
5,CC(C)Oc1cccc(CNC(=O)NC2(CO)CCCC2)c1,12.23%
6,O=C(c1ccc2[nH]nnc2c1)N1CCC(Nc2cccnn2)CC1,101.2%
7,Cc1ccc2c(c1)OCCCC2NCc1nccn1CC(C)C (stereo unspecified),-15.26%
8,Cc1cc(C(=O)N2CCCC(n3nc(C)cc3C)C2)on1 (stereo unspecified),6.311%
9,CSc1ccsc1C(=O)NS(=O)(=O)c1cccc(C#N)c1,-50.61%
10,CCC(Nc1ncccn1)c1cccnc1 (stereo unspecified),8.55%
11,CN1CCC(Cc2cncc(-c3ccccc3C(=O)O)n2)C1 (stereo unspecified),111.7%
12,Cc1nc(CN2CCN(c3ncnc4ccccc34)CC2)no1,-20.36%
13,CC1CCN(C(=O)[C@@H]2C[C@@H]3CCN(Cc4nccs4)C[C@H]3O2)CC1.O=C(O)C(F)(F)F,95.79%
14,CCC(C)N(C)CCNC(=O)NCc1cccc(-n2cncn2)c1 (stereo unspecified),23.44%
15,O=C(CCC(=O)N1CCOCC1c1ccccc1)c1cccs1 (stereo unspecified),-0.4955%
16,O=C(Nc1ccccc1)c1cccc(S(=O)(=O)NC[C@@H]2C[C@H](F)CN2)c1,3.3%
17,COc1ccc(CNCCc2cc(F)cc3c2OCOC3)cc1O,19%
18,COCCn1cc(C(=O)N2CCCC2c2ccccc2C)ccc1=O (stereo unspecified),-35.63%
19,O[C@H]1Cc2ccccc2[C@H]1Nc1ncccc1C(F)(F)F,-3.306%
20,O=C1CC2(CCCCN2C(=O)c2ccccc2)CN1CC1CC1 (stereo unspecified),79.38%
21,COCCNc1nnc(-c2ccccn2)s1,158.8%
22,O=C(CNC1CCc2ncnn2C1)N(C1=CCCCC1)C1CC1 (stereo unspecified),-15.4%
23,O=C(CCc1cc(O)no1)N1CCCC(COc2ccccc2F)C1 (stereo unspecified),-3.381%
24,O=C(NCCn1ccnc1)N1CCN(Cc2ccsc2)CC1,102.5%
25,CCCN(CC1CC1)C(=O)CN1CCCC1c1cnn(C)c1 (stereo unspecified),-10.58%
26,COc1cccc(CNC(C)c2ccc(-n3ccnc3)cc2)c1O (stereo unspecified),3.228%

row,Structure (SMILES),Percent Effect
1,COc1ccc2c(ccn2CCC(=O)/N=c2\[nH]nc(C3CCCO3)s2)c1 (stereo unspecified),126.4%
2,CC(C)CS(=O)(=O)CC(=O)NC(C)c1nnc2n1CCC2 (stereo unspecified),85.29%
3,CCn1cc(NC(=O)C2CCN(CC(=O)NC3CCCC3)CC2)cn1,91.7%
4,COCC(=O)N1C[C@@H]2COC[C@]2(COC)C1,-5.007%
5,CCOC(C)c1nc(CN2CCC(C3OCCO3)CC2)cs1 (stereo unspecified),-5.348%
6,COc1cc(CNc2cnn(C)c2)cc2c1OCCO2,-0.1017%
7,CCCn1cc(-c2cc(C(=O)N(C)C)c3ccc(OC)cc3n2)cn1,91.31%
8,Cc1ccc(C)c(C(O)CN(C)Cc2nnc3ccccn23)c1 (stereo unspecified),-3.237%
9,O=C1CCCN1CCN1CCCCC1Cn1cccn1 (stereo unspecified),-13.35%
10,COc1ccc(F)cc1C(=O)N(C)Cc1cc(C)on1,2.319%
11,CC1CC2(CCN(C(=O)c3csnn3)CC2)c2ccccc21 (stereo unspecified),10.92%
12,COC[C@@]12CCC[C@@H]1CN(C(=O)Cc1ccccn1)C2.O=C(O)C(F)(F)F,87.04%
13,COCc1ccccc1C(=O)NCC(O)c1ccccc1F (stereo unspecified),-8.064%
14,Cc1cnn(CCNCc2csc(C)n2)c1,11.83%
15,O=C(NC1CC1)[C@@H]1CCO[C@@H]2CCN(C3CCOCC3)C[C@@H]21.O=C(O)C(F)(F)F,-4.22%
16,CCOc1cccc(CNC(=O)NC2CC=CC2)c1OC(F)F,3.017%
17,O=C(NCCCNc1ccc(C(F)(F)F)cn1)c1ccc(F)cc1Br,166.7%
18,COc1ccccc1Oc1ncccc1CNC(=O)C(C)CN (stereo unspecified),1.057%
19,Cc1cnn(CC2CCCN2Cc2coc(-c3cccs3)n2)c1 (stereo unspecified),-13.53%
20,O=C(Cc1ccc2c(c1)CCO2)N1CCCC1c1noc(C2CC2)n1 (stereo unspecified),96.74%
21,Fc1cccc(CN2CCO[C@H]3[C@@H](OCc4ccccn4)CC[C@@H]32)c1,10.15%
22,c1csc(-c2noc(CC3CCCO3)n2)c1 (stereo unspecified),5.637%
23,CCCNC(=O)CNc1cc(C#N)ccc1OCC,-1.533%
